# According to PubChem BioAssay:
# Calls of active or inactive are those of the source. No rule for the calls is given here.
# Target: Pantothenate synthetase (Mycobacterium tuberculosis (strain ATCC 25618 / H37Rv)) (UniProt P9WIL5)
# Assay: Recombinant Mtb pantothenate synthetase (PanC) inhibitors, coupled enzyme, confirmatory (AID 375);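 also: 0% = full reaction with vehicle and 100% = no enzyme background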
# Conditions: coupled enzyme assay; at 10 µM, hits give high values
# Chain of Pantothenate synthetase (Mycobacterium tuberculosis (strain ATCC 25618 / H37Rv)) (P9WIL5 whole entry, looked up): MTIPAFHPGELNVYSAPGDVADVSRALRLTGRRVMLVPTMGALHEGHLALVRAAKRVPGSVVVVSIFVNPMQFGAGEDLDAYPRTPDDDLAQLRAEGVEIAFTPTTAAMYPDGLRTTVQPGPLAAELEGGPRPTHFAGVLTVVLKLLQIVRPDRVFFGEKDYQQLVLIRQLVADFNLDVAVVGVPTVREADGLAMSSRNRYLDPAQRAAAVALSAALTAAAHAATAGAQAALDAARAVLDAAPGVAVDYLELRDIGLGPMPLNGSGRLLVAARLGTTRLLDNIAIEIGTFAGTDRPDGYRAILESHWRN
row,Compound,inhibition
1,CCc1nnc(NC(=O)CN2CCN(c3ccccc3OC)CC2)s1,4% (inactive)
2,CCOC(=O)c1ccc(NC(=O)CSc2n[nH]c(-c3ccncc3)n2)cc1,5% (inactive)
3,O=C(Nc1cc(C(F)(F)F)ccc1N1CCCC1)c1ccc2c(c1)OCO2,2% (inactive)
4,CCOc1nc(-c2ccccc2)ccc1-c1noc(-c2ccc(OC)c(OC)c2)n1,4% (inactive)
5,Cc1ccc(-c2nnnn2CS(=O)(=O)c2ccccc2)cc1,0% (inactive)
6,CC(C)(C)OC(=O)NCCc1nnc(SCC(=O)c2ccc(Cl)cc2)o1,0% (inactive)
7,Cn1nnc2cc(C(=O)N3CCCCCC3)ccc21,0% (inactive)
8,CCCOC(=O)C1[C@H]2C(=O)N(CCCOC)C[C@]23C=C[C@H]1O3 (stereo not given in full),0% (inactive)
9,CC(=O)Nc1cc(N2C(=O)CCC2=O)ccc1Cl,0% (inactive)
10,OC[C@H]1O[C@@H](n2cnc3c(Nc4ccccc4)ncnc32)[C@H](O)[C@@H]1O,1% (inactive)
11,CCn1nnc(NC(=O)c2ccccc2Br)n1,0% (inactive)
12,Cc1oc(C(=O)O)cc1CSCc1cc(C(=O)O)c(C)o1,2% (inactive)
13,COc1cc(-c2c(C#N)c(N)nc3c2CCCC3)cc(OC)c1OC,5% (inactive)
14,CC(C)Cn1c(-c2ccc(F)cc2)n[nH]c1=S,0% (inactive)
15,Cc1c(C(=O)OCCOC(C)C)[nH]c2c1C(=O)CC(c1ccco1)C2 (stereo not given),0% (inactive)
16,COc1cccc(C2=Nn3c(nnc3-c3ccccc3O)SC2)c1,1% (inactive)
17,O=C(Nc1nc(-c2ccc(S(=O)(=O)N3CCCCCC3)cc2)cs1)c1cccs1,0% (inactive)
18,CCCOc1cccc(C(=O)Nc2cc(NC(=O)c3ccco3)ccc2OC)c1,0% (inactive)
19,C=C(C)Cn1c(N2CC(C)CC(C)C2)nc2c1c(=O)[nH]c(=O)n2C (stereo not given),0% (inactive)
20,CC(C)(C)OC(=O)N1CCCC1C(=O)N1CCc2ccccc21 (stereo not given),0% (inactive)

row,Compound,inhibition
1,CC1=C(C(N)=O)C(c2ccccn2)n2nc(-c3ccccc3Cl)nc2N1 (stereo not given),5% (inactive)
2,CN1CCN(C2=Nc3ccccc3Oc3ccc(Cl)cc32)CC1,4% (inactive)
3,CN1/C(=C\C(=O)Nc2cccnc2)c2ccccc2CC1(C)C,3% (inactive)
4,COc1cc(C2c3c(oc4c(C)cc(C)cc4c3=O)C(=O)N2Cc2cccnc2)cc(OC)c1OC (stereo not given),2% (inactive)
5,Cc1ccc2cc(C(c3nnnn3C3CCCC3)N3CCN(c4ccc(F)cc4)CC3)c(=O)[nH]c2c1 (stereo not given),6% (inactive)
6,CC1Cc2nc(SCC(=O)Nc3ccccc3F)n(C)c(=O)c2S1 (stereo not given),7% (inactive)
7,COc1cccc(-n2c(SCC(=O)OC(C)C)nnc2-c2cccnc2)c1,2% (inactive)
8,O=C(COC(=O)c1cccc(S(=O)(=O)N2CCc3ccccc32)c1)NC1CCS(=O)(=O)C1 (stereo not given),0% (inactive)
9,CCN(CC(=O)NCc1cccs1)C(=O)c1cc(S(=O)(=O)N2CCOCC2)ccc1C,0% (inactive)
10,CCOC(=O)N1CCN(C(=O)c2ccc(CS(=O)(=O)c3c(Cl)cccc3Cl)o2)CC1,0% (inactive)
11,O=C(NCc1ccco1)C1CCN(C(=O)c2cc3sccc3n2Cc2ccc(F)cc2)CC1,5% (inactive)
12,Cc1ccc2nc(C3CCN(CC(=O)N4CCCCCC4)CC3)[nH]c2c1,0% (inactive)
13,CCCCOc1ccc(-c2ncc(Cl)cn2)cc1,0% (inactive)
14,C#CCN1C(=O)C(O)(CC(=O)c2cc(OC)ccc2OC)c2ccccc21 (stereo not given),6% (inactive)
15,CCOC(=O)c1ccc2nc(NC(NC(C)=O)(C(=O)OC)C(F)(F)F)sc2c1 (stereo not given),2% (inactive)
16,CCn1c(C(=O)N2CCC(C(=O)N3CCN(c4ccccn4)CC3)CC2)cc2sccc21,7% (inactive)
17,CC(=O)NC1=NC(=O)/C(=C/N2CCCCC2)S1,8% (inactive)
18,COc1cc(/C=C/C(=O)CC(=O)/C=C/c2ccc(O)c(OC)c2)ccc1O,10% (inactive)
19,COCCn1c(=O)[nH]c2cc(C(=O)N3CCN(c4ccccc4OC)CC3)ccc2c1=O,2% (inactive)
20,COC(=O)c1sc(NC(=O)COc2ccccc2OC)nc1C,0% (inactive)
